ATXN2 expr inh: inhibitors of ATXN2 expression; HEK-293 ATXN2-luciferase reporter, luminescence, 24 h; Potency, µM (series often up to 57 µM), hits mostly inhibitors; actives 0.72% (n = 360,000); AID 1745845; further: nearly all actives have a fitted effect of over 55% in size
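ATXN2-luciferase reporter cells (luciferase flanked by upstream and downstream ATXN2 gene portions) were treated 24 h at 37 °C with compounds at up to 57 uM. SteadyGlo luminescence gave expression; GF-AFC fluorescence gave viability.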
D3 ag: activates the human D3 dopamine receptor; D3R DiscoveRx beta-arrestin cells, luminescence, 90 min; max activation, %; actives 0.58% (n = 410,000); in the data active means max activation above about 30%
Target sequence (P35462 whole entry, looked up): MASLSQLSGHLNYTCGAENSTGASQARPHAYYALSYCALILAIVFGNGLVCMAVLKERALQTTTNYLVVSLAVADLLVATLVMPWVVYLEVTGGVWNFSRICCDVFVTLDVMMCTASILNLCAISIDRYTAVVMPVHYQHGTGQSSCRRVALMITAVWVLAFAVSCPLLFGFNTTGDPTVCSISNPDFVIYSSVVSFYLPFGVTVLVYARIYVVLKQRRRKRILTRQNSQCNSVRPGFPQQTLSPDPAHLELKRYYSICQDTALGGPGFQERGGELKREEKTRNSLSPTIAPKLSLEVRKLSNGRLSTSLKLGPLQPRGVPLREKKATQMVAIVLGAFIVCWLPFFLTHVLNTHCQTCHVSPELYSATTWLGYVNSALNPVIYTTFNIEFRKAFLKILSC
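Cells at 1500/well, incubated overnight, then treated with pinned compounds (dopamine as control) for 90 min at 37 degrees C. DiscoveRx reagent added for 30 - 60 minutes at room temperature; luminescence read.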
D3 antag: D3 dopamine receptor (human) antagonism. P35462. D3R cells, DiscoveRx beta-arrestin luminescence, antagonist mode; stronger effect = lower value. max response, negative = inhibition, %. actives 2.5% (n = 360,000); in the data active means max response below about -50%; inconclusive means no clear call, values can overlap the other calls
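Cells expressing the human receptor were seeded at 1500 cells/well, incubated overnight at 37 degrees C in 5% CO2, then exposed to library compounds with dopamine controls for 90 minutes at 37 degrees C before luminescent detection.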
IL-1B inflam inh: inhibitors of inflammasome signaling (IL-1 beta secretion) | THP-1 LPS/ATP IL-1B secretion, AlphaLISA, 16 h; stronger effect = lower value | activity change, % at 57.5 µM | actives 4.7% (n = 360,000) | AID 743279; in the data active means activity change below about -50%; inconclusive means mostly about -30% to -49%
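Secreted IL-1B measured by AlphaLISA bead assay after 16 h compound exposure of THP-1 cells; compounds (final up to 57.5 uM) added 1 h before LPS (250 ng/mL) and ATP (1.25 mM) stimulation; lower signal means less secretion.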
ATXN viability: reduces viability in counter-screen for ATXN expression inhibitors | S2 cells (HEK-293 line with an ATXN2-luciferase reporter) viability, CellTiter-Fluor protease fluorescence, 24 h | Potency, µM (top dose mostly 56.7 µM), hits mostly cytotoxic | actives 0.49% (n = 400,000) | AID 651635; further: nearly all actives have a fitted effect of over 40% in size
a7 integrin act: activates integrin-mediated alleviation for muscular dystrophy; alpha7betagal myoblasts, beta-gal FDG fluorescence, 48 h; actives 0.064% (n = 350,000); Potency, µM (series often up to 38.3 µM), usual class: activators; further: nearly all actives have a fitted effect of over 60% in size
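Alpha7betagal+/- myoblasts (passage 13) were plated 16-24 hr, then exposed to compounds (1:260 dilution of DMSO stock) for 48 hours at 37C. After MPER lysis, β-galactosidase reporter activity was read as FDG fluorescence (ex 480/em 540) after 30 minutes.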
Numbers stand for hits. Hits are enriched below; roughly 7% of the tested compounds scored in any of these assays. Unless noted, the call rests on the fitted dose curve; in most records, active means well fitted curve in the direction sought with a large enough effect; inconclusive means small, poorly fitted or top-dose-only effect, or another doubt; inactive means no such curve, though single readings can be large; an effect the other way counts as inactive or inconclusive.

`CN(C)S(=O)(=O)NC(c1ccccc1)c1ccccc1` gave ATXN2 expr inh inactive, D3 ag inactive, D3 antag inactive, IL-1B inflam inh inactive, ATXN viability inactive and a7 integrin act inactive.
`O=Nc1c(O)n(Cc2cccc(C(F)(F)F)c2)c2ccccc12` gave D3 ag inactive, D3 antag inactive, IL-1B inflam inh -246, ATXN viability inactive and a7 integrin act inactive.
Cc1ccc(C(=O)OCC(=O)NCc2ccco2)cc1S(=O)(=O)N1CCOCC1 was read as ATXN2 expr inh inactive, D3 ag inactive, D3 antag inactive, IL-1B inflam inh inactive, ATXN viability inactive and a7 integrin act inactive.
For O=C(/C=C/c1ccc(Cl)cc1)N(Cc1ccccc1)C1CCS(=O)(=O)C1 (stereo not given) the results were ATXN2 expr inh inactive, D3 ag inactive, D3 antag inactive, IL-1B inflam inh -66.7, ATXN viability inactive and a7 integrin act inactive.
`OC1(c2ccc(Cl)c(C(F)(F)F)c2)CCN(CCCC(c2ccc(F)cc2)c2ccc(F)cc2)CC1` gave ATXN2 expr inh 16µM, D3 ag inactive and ATXN viability 18µM.
CCS(=O)(=O)N1N=C(c2ccccc2)CC1c1ccc2nccnc2c1 (stereo not given) was read as ATXN2 expr inh inactive, D3 ag inactive, D3 antag inactive, IL-1B inflam inh inactive, ATXN viability inactive and a7 integrin act inactive.
For C/C(=N/NS(=O)(=O)c1ccc(Cl)cc1)c1ccncc1 the results were ATXN2 expr inh inactive, D3 ag inactive, D3 antag inactive, IL-1B inflam inh inactive, ATXN viability inactive and a7 integrin act inactive.
Screening Cc1ccccc1OCC(O)CN1CCN(CC(O)COc2ccccc2C)C(C)C1 (stereo not given) returned ATXN2 expr inh inactive, D3 ag inactive, D3 antag inactive, IL-1B inflam inh -63, ATXN viability inactive and a7 integrin act inconclusive.
For COc1ccc(-c2ccc3oc(-c4ccc(OC)cc4)c(C#CCO)c3c2)cc1 the results were ATXN2 expr inh inactive, D3 ag 57.6, D3 antag inactive, IL-1B inflam inh inconclusive, ATXN viability inconclusive and a7 integrin act inactive.
O=S1(=O)N=C(N/N=C/c2cccs2)c2ccccc21 was read as ATXN2 expr inh inactive, D3 ag inactive, D3 antag inactive, IL-1B inflam inh -99.3, ATXN viability inconclusive and a7 integrin act inactive.
For Cc1ccc(O)c(NC(=S)NC(=O)Cc2ccc(Cl)cc2)c1 the results were ATXN2 expr inh inactive, D3 ag inactive, D3 antag inconclusive, IL-1B inflam inh inactive, ATXN viability inactive and a7 integrin act inactive.
For CC(C)[C@H](Nc1ccc(C(F)(F)F)cc1[N+](=O)[O-])C(=O)O the results were ATXN2 expr inh inactive, D3 ag inactive, D3 antag inactive, IL-1B inflam inh inactive, ATXN viability inactive and a7 integrin act inactive.
`Clc1ccc(C(c2nnnn2C2CCCC2)N2CCN(c3nc4ccccc4s3)CC2)cc1` (stereo not given) gave ATXN2 expr inh inactive, D3 ag inactive, D3 antag inactive, IL-1B inflam inh inactive, ATXN viability inactive and a7 integrin act inactive.
`COC(=O)[C@@]12C[C@@H](CC(=O)NCC34CC5CC(CC(C5)C3)C4)C(=O)N(CCc3ccc(OC)c(OC)c3)C1=CCC(C)(C)C2` gave D3 ag inactive, D3 antag inconclusive and IL-1B inflam inh -98.
Cc1ccc(-c2nnc(Cc3ccc(Cl)cc3)o2)cc1 was read as ATXN2 expr inh inactive, D3 ag inactive, D3 antag inactive, IL-1B inflam inh inactive, ATXN viability inactive and a7 integrin act inactive.
COc1ccc(Cc2nc3c4c(ncn3n2)Oc2ccc3ccccc3c2C4c2ccc(OC)c(OC)c2)cc1 (stereo not given) was read as ATXN2 expr inh inactive, D3 ag inactive, D3 antag inactive, IL-1B inflam inh inactive, ATXN viability inactive and a7 integrin act inactive.
CCn1c(N2CCN(S(=O)(=O)c3ccccc3C(F)(F)F)CC2)nc2ccccc21 was read as ATXN2 expr inh inactive, D3 ag 31.9, D3 antag inactive, IL-1B inflam inh -51.8, ATXN viability inactive and a7 integrin act inactive.
`CCOP(=O)(OCC)/C(=N/OC(=O)c1ccc(OC)cc1)C(N)=O` gave ATXN2 expr inh inactive, D3 ag inactive, D3 antag inconclusive, IL-1B inflam inh inactive, ATXN viability inactive and a7 integrin act inactive.
Cc1ccc(NC(=O)C2CCCN2S(=O)(=O)c2ccc3c(c2)C(C)(C)C(=O)N3C)cc1 (stereo not given) was read as D3 ag inactive.
For c1ccc(CN2CCC3(CCCc4ccccc43)CC2)cc1 the results were ATXN2 expr inh inactive, D3 ag inactive, D3 antag -104.8, IL-1B inflam inh inactive and ATXN viability inconclusive.
COc1ccccc1NC(=S)NNC(=O)c1ccncc1 was read as ATXN2 expr inh inactive, D3 ag inactive, D3 antag inactive, IL-1B inflam inh inactive, ATXN viability inactive and a7 integrin act inactive.
Oc1cccc2ccc(/C=C/c3ccccc3Cl)nc12 was read as D3 ag inactive, D3 antag -176, IL-1B inflam inh inactive, ATXN viability inactive and a7 integrin act inactive.
COc1ccc(/C=N\NC(=O)c2ccccc2Cl)cc1COc1c(F)c(F)c(F)c(F)c1F was read as ATXN2 expr inh inactive, D3 ag inactive, D3 antag inactive, IL-1B inflam inh inactive, ATXN viability inconclusive and a7 integrin act inactive.
`COc1cccc(NC(=O)Cn2cc(S(=O)(=O)Cc3ccccc3F)c3ccccc32)c1` gave D3 ag inactive.
CCOc1ccc2oc(C(=O)Nc3ccc4c(c3)OCO4)c(C)c2c1 was read as ATXN2 expr inh inactive, D3 ag inactive, D3 antag inactive, IL-1B inflam inh -50, ATXN viability inactive and a7 integrin act inactive.
CC(C)NC(=O)Nc1cccc2c1O[C@H](CN(C)C(=O)Nc1ccc(C(F)(F)F)cc1)[C@@H](C)CN([C@H](C)CO)C2=O was read as ATXN2 expr inh inactive, D3 ag inactive, D3 antag inactive, IL-1B inflam inh inconclusive, ATXN viability inactive and a7 integrin act inactive.
`CCCN1CCN(CCCNC(=O)c2ccc3c(Cl)c4c(nc3c2)CCCC4)CC1` gave ATXN2 expr inh inconclusive, D3 ag inactive, D3 antag inactive, IL-1B inflam inh -56, ATXN viability inconclusive and a7 integrin act inactive.
For CC1CCN(CC(O)COCCC23CC4CC(CC(C4)C2)C3)CC1 (stereo not given) the results were ATXN2 expr inh inconclusive, D3 ag inactive, D3 antag -57, IL-1B inflam inh inconclusive, ATXN viability inconclusive and a7 integrin act inactive.
